This is an account of results in PubChem BioAssay (NCATS).

For one assay, the system named is C33A. As to the kind of experiment: Primary qHTS to identify gynecologic anti-cancer compounds using libraries of approved drugs and bioactive compounds (AID 1345084). Also: nearly all actives have a fitted effect of over 55% in size. The note with it: Gynecologic cancer cell panel viability, ATPlite luminescence, 48 h; series mostly up to 57.5 µM. In outline:
(§1)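 Measured: luminescence after ATPlite addition (15 min, RT). Exposure: 48 h, 37 C, 5% CO2.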
(qHTS replaces the single test concentration by a dilution series.)

A further assay relates to CAOV3. The description is as above. The note with it: Gynecologic cancer cell panel viability, ATPlite luminescence, 48 h; series mostly up to 57.5 µM. The essentials:
as §1
A general note: Cellular ATP, detected with luciferase, serves as a proxy for viable cell number.

A further assay has as its system CASKI. The assay is described as above. The note with it: Gynecologic cancer cell panel viability, ATPlite luminescence, 48 h; series mostly up to 57.5 µM. The essentials:
as §1

The test system of the next assay is Es-2. The assay is described as above. The note with it: Gynecologic cancer cell panel viability, ATPlite luminescence, 48 h; series mostly up to 57.5 µM. The essentials: as §1
In another assay the test system is HeLa. The assay is described as above. The note with it: Gynecologic cancer cell panel viability, ATPlite luminescence, 48 h; series mostly up to 57.5 µM. The essentials: as §1
A further assay has as its system Hek293T. The description is as above. The note with it: Gynecologic cancer cell panel viability, ATPlite luminescence, 48 h, control line for the selectivity index; series mostly up to 57.5 µM. In outline:
as §1

The subject of another assay is JEG-3. The assay is described as above. The note with it: Gynecologic cancer cell panel viability, ATPlite luminescence, 48 h; series mostly up to 57.5 µM. In outline: as §1
The next assay has as its system OV90. The assay is described as above. The note with it: Gynecologic cancer cell panel viability, ATPlite luminescence, 48 h; series mostly up to 57.5 µM. The essentials: as §1
The subject of another assay is PA-1. The assay is described as above. The note with it: Gynecologic cancer cell panel viability, ATPlite luminescence, 48 h; series mostly up to 57.5 µM. In outline: as §1
In the next assay the test system is SKOV3. The assay is described as above. The note with it: Gynecologic cancer cell panel viability, ATPlite luminescence, 48 h; series mostly up to 57.5 µM. The essentials:
as §1

The next assay relates to Tov-21-G. The description is as above. The note with it: Gynecologic cancer cell panel viability, ATPlite luminescence, 48 h; series mostly up to 57.5 µM. The essentials:
as §1

The next assay relates to Tov112D. The description is as above. The note with it: Gynecologic cancer cell panel viability, ATPlite luminescence, 48 h; series mostly up to 57.5 µM. In outline: as §1
The next assay concerns MCC-26. The assay can be described thus: qHTS assay to identify novel small-molecules to repurpose for Merkel cell carcinoma treatment (AID 1296009). Also: nearly all actives have a fitted effect of over 60% in size. Also: potency is read from the fitted curve at half-maximal effect. The note with it: MCC and control cell lines, CellTiter-Glo viability, 72 h; series mostly up to 46 µM. The essentials: (§2)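 Cells were incubated with compound for 72 hr at 37 degree celsius before CellTiter-Glo addition. Luminescence was normalized with no-cell wells as full cytotoxicity and DMSO as baseline.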

The nature of assay [1]: Drug repurposing screens with cells derived from glioblastoma tumor samples (AID 1345199). Also: nearly all actives have a fitted effect of over 40% in size. The note with it: GBM patient neurospheres viability, ATP luminescence, 48 h; Potency: tumour line A unless noted; series mostly up to 45.9 µM. In outline:
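Four patient lines of CD133+ GBM neurospheres were screened at several concentrations; hits were retested in those lines plus three slower-growing GBM lines, using 48-hour treatment and ATP-based viability.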

The subject of the next assay is MKL-1. The assay can be described thus: qHTS assay to identify novel small-molecules to repurpose for Merkel cell carcinoma treatment (AID 1296009). Also: nearly all actives have a fitted effect of over 60% in size. Also: potency is read from the fitted curve at half-maximal effect. The note with it: MCC and control cell lines, CellTiter-Glo viability, 72 h; series mostly up to 46 µM. In outline: as §2
For the next assay, the system named is MKL-2. Described as above. The note with it: MCC and control cell lines, CellTiter-Glo viability, 72 h; series mostly up to 46 µM. The essentials:
as §2

The test system of a further assay is UISO. The assay is described as above. The note with it: MCC and control cell lines, CellTiter-Glo viability, 72 h; series mostly up to 46 µM. The essentials: as §2
The test system of another assay is WaGa. The description is as above. The note with it: MCC and control cell lines, CellTiter-Glo viability, 72 h; series mostly up to 46 µM. In outline: as §2
The next assay deals with MCC-13. The description is as above. The note with it: MCC and control cell lines, CellTiter-Glo viability, 72 h; series mostly up to 46 µM. In outline: as §2

Records with an inconclusive call do not appear. The source made the active and inactive calls. Calls follow the shape of the dose curve; as a rule, active = well fitted curve in the direction sought with a large enough effect; inconclusive = small, poorly fitted or top-dose-only effect, or another doubt; inactive = no such curve, though single readings can be large; an effect the other way counts as inactive or inconclusive.

`CCOC(=O)Nc1ccc(NCc2ccc(F)cc2)cc1N`: the Potency result in the assay on C33A, in the assay on CAOV3, in the assay with CASKI, with Es-2, in the assay with HeLa and with Hek293T was “inactive” in each case. For the same compound, the Potency entry in the assay with JEG-3, in the assay on OV90, with PA-1, in the assay on SKOV3, in the assay with Tov-21-G and with Tov112D was “inactive” throughout.
Take `N#C[C@H](O[C@@H]1O[C@H](CO[C@@H]2O[C@H](CO)[C@H](O)[C@H](O)[C@H]2O)[C@H](O)[C@H](O)[C@H]1O)c1ccccc1`: in the assay on MCC-26, the Potency entry was “inactive”.
For the compound `NC(=O)CN1CC(O)CC1=O` (centres undefined), the Potency entry in assay [1] is “inactive”.
Turning to `COc1nn(CSP(=S)(OC)OC)c(=O)s1`, the Potency with MKL-1 was 24.3 µM (active); in the assay on MKL-2 it was 24.3 µM (active); in the assay on UISO, 38.6 µM (active). The Potency entry in the assay with C33A, in the assay with CASKI, with HeLa, in the assay on Hek293T, with JEG-3 and in the assay with OV90 was “inactive” each time.
Consider `c1ccc(C2(c3ccccc3)CC2C2=NCCN2)cc1` (centres undefined), for which, in [1], the Potency entry is “inactive”.
For `CCCCCC[C@H]1C(=O)O[C@H](C)[C@H](NC(=O)c2cccc(NC=O)c2O)C(=O)O[C@@H](C)[C@@H]1OC(=O)CC(C)C`, the Potency result in the assay on MCC-26 is “inactive”. Further, the Potency with MKL-2 was 4.69 µM (active).
With `CO[C@H]1CCC(O[C@H]2C[C@H]([C@]3(C)CC[C@]4(C[C@H](O)[C@@H](C)[C@@H]([C@@H](C)C=C(C)C(=O)[C@H](C)C[C@H](C)C(=O)O)O4)O3)O[C@]3(O[C@@H]([C@H]4O[C@@](O)(CO)[C@H](C)C[C@H]4C)C[C@H]3C)[C@H]2C)O[C@H]1C` (some centres undefined), the Potency entry in the assay on MCC-26 was “inactive”. For the same compound, the results for the Potency with MKL-1, in the assay with MKL-2 and in the assay with WaGa were 0.935 µM (active), 0.662 µM (active) and 0.935 µM (active), respectively.
`CC1=C(O)C(=O)C=C2C1=CC=C1[C@@]2(C)CC[C@@]2(C)[C@@H]3C[C@](C)(C(=O)O)CC[C@]3(C)CC[C@]12C`: the figures for the Potency in the assay on MCC-13 and in the assay on UISO were 4.18 µM (active) and 3.72 µM (active), respectively.
Regarding `Cc1c(N)nc([C@H](CC(N)=O)NC[C@@H](N)C(N)=O)nc1C(=O)N[C@H](C(=O)N[C@@H](C)[C@H](O)[C@@H](C)C(=O)N[C@@H](C(=O)NCCc1nc(-c2nc(C(=O)NCCC[S+](C)C)cs2)cs1)[C@@H](C)O)C(O[C@H]1O[C@H](CO)[C@H](O)[C@@H](O)[C@@H]1O[C@H]1O[C@H](CO)[C@@H](O)[C@H](OC(N)=O)[C@H]1O)c1cnc[nH]1` (some centres undefined), in the assay on MKL-2, the Potency entry is “inactive”. Also, in the assay with WaGa, the Potency was 3.72 µM (active).
For the compound `COc1ccc(N(C(=O)Oc2c(C)cccc2C)c2ccnc(Nc3ccc(N4CCN(C)CC4)cc3)n2)c(OC)c1`, the Potency in the assay on MKL-1 is 13.2 µM (active). The Potency entry in the assay with UISO, with CASKI, with Hek293T, in the assay with JEG-3 and with OV90 was “inactive” in each case.
For the compound `CC[C@H]1C=CC=CC[C@@H](C)[C@H](O)[C@@](C)(O)C(=O)[C@@H](C)[C@H](O)[C@@H](C)C(=O)[C@@H](C)[C@H](O)[C@@H](C)C=CC(=O)O[C@@H]2[C@@H](C)[C@H](CC1)O[C@]1(CC[C@H](C)[C@H](C[C@@H](C)O)O1)[C@H]2C`, the Potency in the assay with MKL-1 is 0.296 µM (active); in the assay on MKL-2 it was 0.0935 µM (active); in the assay on UISO it was 1.66 µM (active); with WaGa, 0.662 µM (active).
As for `C[C@]12N[C@H](Cc3ccccc31)c1ccccc12`, the Potency entry in assay [1] is “inactive”.
For `Cc1c(C(=O)c2cccc3ccccc23)c2cccc3c2n1[C@H](CN1CCOCC1)CO3`, the Potency in the assay with MKL-1 and in the assay with MKL-2 was 23.5 µM (active) throughout.
For `CC(=O)O[C@@]12CO[C@H]1C[C@H](O)[C@@]1(C)C(=O)[C@H](O)C3=C(C)[C@@H](O)C[C@@](O)([C@@H](OC(=O)c4ccccc4)[C@@H]21)C3(C)C`, the Potency entry with MKL-2 is “inactive”. For the same compound, the Potency in the assay on UISO is 4.18 µM (active).
On to `CC(=Cc1csc(C)n1)[C@@H]1C[C@H]2O[C@@H]2CCC[C@H](C)[C@@H](O)[C@@H](C)C(=O)C(C)(C)[C@@H](O)CC(=O)O1`, for which the Potency entry in the assay on MKL-1, in the assay with MKL-2, with UISO and in the assay with WaGa was “inactive” in each case.
Consider `C=CCON=C(C[C@H]1O[C@@H]2O[C@]3(C)CC[C@@H]4[C@H](C)CC[C@@H]([C@H]1C)[C@@]24OO3)[C@H]1O[C@@H]2O[C@]3(C)CC[C@H]4[C@H](C)CC[C@@H]([C@@H]1C)[C@@]24OO3`, for which, in the assay with MCC-26, the Potency result is “inactive”. In addition, the results for the Potency with MKL-1 and in the assay on WaGa were 1.18 µM (active) and 1.05 µM (active), respectively.
Turning to `CCCN1CCC[C@H](c2cccc(O)c2)C1`, in assay [1], the Potency result is “inactive”.
In the case of `S=C(NC1CCCCC1)N1CCC(c2cnc[nH]2)CC1`, the Potency entry with C33A, in the assay on CAOV3, in the assay with CASKI, in the assay with Es-2, in the assay with HeLa and in the assay with Hek293T was “inactive” in each case. Moreover, the Potency result in the assay with JEG-3, in the assay with OV90, with PA-1, with SKOV3, with Tov-21-G and in the assay on Tov112D was “inactive” each time.
